# Source: PubChem BioAssay (National Center for Advancing Translational Sciences (NCATS))
# VDR inh = vitamin D3 receptor (human) inhibition; P11473; VDR-SRC2-3 peptide fluorescence polarization, 2 h; Potency, µM, inactives show max response, negative = inhibition, usual class: inhibitors; actives 0.93% (n = 400,000); AID 504847; note: % is set by controls: 0 for no effect and ±100 for the full control effect
# Target sequence (P11473 whole entry, looked up): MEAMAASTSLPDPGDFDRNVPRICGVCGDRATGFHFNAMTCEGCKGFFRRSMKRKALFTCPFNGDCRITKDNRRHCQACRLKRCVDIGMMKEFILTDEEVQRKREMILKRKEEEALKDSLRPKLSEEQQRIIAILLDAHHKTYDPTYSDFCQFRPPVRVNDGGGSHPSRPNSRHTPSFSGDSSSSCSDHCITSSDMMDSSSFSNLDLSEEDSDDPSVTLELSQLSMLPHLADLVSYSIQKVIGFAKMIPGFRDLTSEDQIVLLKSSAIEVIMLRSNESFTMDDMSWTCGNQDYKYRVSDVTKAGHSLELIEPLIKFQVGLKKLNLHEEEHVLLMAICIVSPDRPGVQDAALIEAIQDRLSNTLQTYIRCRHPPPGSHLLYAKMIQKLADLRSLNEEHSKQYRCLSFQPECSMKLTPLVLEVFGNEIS
#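 Fluorescence polarization assay measuring small-molecule disruption of VDR binding to the coregulator peptide SRC2-3. Compounds were pin-transferred (23 nl) into the reagent mix and incubated 2 h at room temperature before reading.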
# Pin1 inhibitor = inhibitors of human Pin1 | actives 0.009% (n = 390,000) | Potency, µM (series often up to 115 µM), without a hit: at the top dose activity, negative = inhibition, actives largely listed as inhibitors | AID 504891 | Q13526 | Pin1 FP peptide displacement, HiFluor488, 10 min; active = well fitted inhibition curve with a large enough effect in the polarisation, with a control signal flat, not every such curve was filed as active; inconclusive = small, poorly fitted or top-dose-only effect, or effect the other way, or a change in a side signal; inactive = no such curve, though single readings can be large or run the other way; the % refers to the polarisation; note: % is set by controls: 0 for no effect and ±100 for the full control effect
# Target sequence (Q13526 whole entry, looked up): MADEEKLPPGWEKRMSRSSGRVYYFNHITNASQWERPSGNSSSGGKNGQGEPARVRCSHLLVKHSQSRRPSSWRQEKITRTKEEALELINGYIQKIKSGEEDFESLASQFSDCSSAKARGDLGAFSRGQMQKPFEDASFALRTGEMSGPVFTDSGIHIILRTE
# TDP1 inh = TDP1 (human) enzyme inhibition. recombinant TDP1, AlphaScreen DNA substrate cleavage. actives 0.28% (n = 350,000). Potency, µM (highest dose often 130 µM), without a hit: at the highest dose activity change, negative = inhibition, usual class: inhibitors; note: % is set by controls: 0 for no effect and ±100 for the full control effect; nearly all actives have a fitted effect of over 40% in size
#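 Compounds were preincubated with Tdp1 (1 nM final) for 15 min at room temperature before substrate (15 nM final) started a 5 min reaction; beads (10 ug/ml final) were then added for 10 min before AlphaScreen detection.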
# PLK1 PBD block = inhibitors of human PLK1 polo-box domain binding; P53350; Plk1 PBD binding of FITC phosphopeptide, fluorescence polarization; Potency, µM, for the others: max response, negative = inhibition, hits mostly inhibitors; actives 2.8% (n = 360,000); note: series mostly up to about 57 µM; % is set by controls: 0 for no effect and ±100 for the full control effect; nearly all actives have a fitted effect of over 65% in size
# Tb PFK block = inhibitors of T. brucei phosphofructokinase. actives 0.17% (n = 330,000). T. brucei PFK, ADP-Glo luminescence. Potency, µM (top dose mostly 57.5 µM), for inactives: at the highest dose activity, negative = inhibition, usual class: inhibitors;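 note: 0% = uninhibited 1x PFK enzyme wells and -100% = no-enzyme wells; nearly all actives have a fitted effect of over 60% in size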
#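 Activity is normalized to no-enzyme wells (full inhibition) and 1.25 nM enzyme wells (no inhibition). Reaction: 0.5 mM F6P, 0.1 mM ATP, 45 min RT, ADP-Glo luminescence; concentration-response curves fitted and classed by quality.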
# ASM inhibitor = blocks human secretory acid sphingomyelinase | P17405 | placental ASM, HMU-PC fluorogenic substrate, 60 min | Potency, µM (highest dose often 57.5 µM), for inactives: at the highest dose activity change, negative = inhibition, hits mostly inhibitors | actives 0.006% (n = 340,000)
#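 Human placenta-derived ASM preincubated with compound 10 min at room temperature, then reacted with 9 uM (final) fluorogenic HMU-PC substrate for 60 min at 37 C. Stop solution raises pH to 10; fluorescence read at Ex 386/Em 447 nm.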
# Active calls of the source: *; i = inactive; u = inconclusive; x = no result shown; ! = not active in a repeat; [ ] = dose if it differs, or a comment. Rows were chosen to be rich in hits. Some 3.1% of all compounds tested hit in one or more screens of this group. Unless noted, calls come from the whole dose curve; as a rule, active = well fitted curve in the direction sought with a large enough effect; inconclusive = small, poorly fitted or top-dose-only effect, or another doubt; inactive = no such curve, though single readings can be large; an effect the other way counts as inactive or inconclusive. Potency is the fitted concentration of half-maximal effect.
SMILES,VDR inh,Pin1 inhibitor,TDP1 inh,PLK1 PBD block,Tb PFK block,ASM inhibitor
COc1ccc(Cl)cc1-c1ccc(C(=O)O)o1,112µM*,x,-11%[234 µM],x,x,x
COc1ccc(C(C)=O)cc1CC(=O)N(Cc1ccccc1)c1ccccc1,-18%,11%,-8%,30µM*,0%,-3%
CSc1ncc(Cl)c(C(=O)Nc2ccc(S(=O)(=O)N3CCC(C)CC3)cc2)n1,15%,6%,10%,x,x,x
CN(C)CC(C(=O)c1ccccc1)c1ccccc1 (stereo unspecified),50µM*,-6%,0%,-11%,-9%,1%
O=[N+]([O-])c1cccc(CNC2CCCCCC2)c1,-7%,-1%,-1%,-9%,-16%,-4%
Cc1ccc(NC(=O)c2ccc(-c3cc(Cl)ccc3Cl)o2)c(C)c1,x,x,x,-2%,x,x
COc1cccc(F)c1C(C[N+](=O)[O-])c1c(N)n(C)c(=O)n(C)c1=O (stereo unspecified),79µM*,-4%,-1%,-2%,21%,1%
C/C=C(\C)C(=O)C[Si](C)(C)c1ccccc1,2%,x,7%,x,x,x
O=C(CSc1nc(N2CCCCC2)nc(N2CCCCC2)n1)c1ccccc1,-3%,3%,2%,30µM*,-9%,-3%
O=C(Nc1nnc(-c2cccs2)o1)c1cccc(C(F)(F)F)c1,u,3%,13%,30µM*,4%,-5%
O=C1NN(c2cccc(Br)c2)C(=O)/C1=C/c1cccs1,u,u,x,19µM*,5%,-5%
O=C1N=c2ccccc2=C1c1c(O)[nH]c2c(C(F)(F)F)cccc12,35µM*,-4%,x,27µM*,2%,1%
Cc1ccc(Nc2cc(C)c(O)c(C)c2)cc1,25µM*,-1%,13%,27µM*,-5%,-7%
CC1(C)Cc2c(c(-c3ccco3)nc3sc4c(NCC5CCCO5)ncnc4c23)CO1 (stereo unspecified),89µM*,u,-2%,u,-4%,118%
O=c1[nH]c(-c2ccccn2)nc2sc(-c3ccccc3)cc12,79µM*,-1%,-5%,11µM*,-23%,i
O=c1cc(CO)oc(C(Nc2ccccn2)c2ccc(C(F)(F)F)cc2)c1O (stereo unspecified),u,u,6%,u,-6%,4%
NC(=O)c1ccc2nc(NC(=O)c3ccc(N)cc3)sc2c1,-8%,-2%,79µM*,-6%,-3%,-1%
Cc1ccc2c(C)cc(=S)[nH]c2c1,-13%,6%,9%,u,0%,1%
O=C(O)C1CC=CCC1C(=O)N1CCc2ccccc21 (stereo unspecified),-14%,0%,22µM*,-25%,-5%,3%
Nc1ccc2nc3c(=O)n(CCc4ccccc4)c(=O)[nH]c3nc2c1,-3%,x,-1%,4.2µM*,-6%,-7%
Cc1ccc(-n2ncc(C(=O)NCCCN3CCc4ccccc4C3)c2C2CCN(C(=O)OC(C)(C)C)CC2)cc1C,-16%,-1%,-3%,x,x,x
COc1cc(NC(=O)CN(C)CCOc2ccccc2)c(C)cc1[N+](=O)[O-],-8%,-11%,x,-7%,0%,-3%
O=C(COc1cccc(Br)c1)N/N=C1\CCCc2ccccc21,-5%,-3%,3%,-12%,-5%,8%
CCCCn1c(C2CC(=O)N(c3ccc(OCC)cc3)C2)nc2ccccc21 (stereo unspecified),12%,-2%,-2%,x,x,x
Cc1ccccc1OCC(O)Cn1c(N2CCCCC2)nc2c1c(=O)[nH]c(=O)n2C (stereo unspecified),-15%,1%,3%,-12%,-1%,4%
SMILES,VDR inh,Pin1 inhibitor,TDP1 inh,PLK1 PBD block,Tb PFK block,ASM inhibitor
CC(=O)N[C@@H](CSC/C=C(\C)CC/C=C(\C)CC/C=C(\C)CCC=C(C)C)C(=O)O,35µM*!,x,7%,x,x,x
CCCn1c(SCC(=O)Nc2cc(S(=O)(=O)N3CCOCC3)ccc2OC)n[nH]c1=O,13%,-2%,-3%,30µM*,-9%,4%
CC(=O)N1CCOc2cc(S(=O)(=O)N3CCN(c4ccccc4)CC3)c(Cl)cc21,10%,4%,x,-8%,2%,-7%
CCCCNC(=O)c1sc2ncnc(N3CCc4ccccc4C3)c2c1C,u,-11%,1%,27µM*,2%,1%
COc1cccc(-c2ccc3ncnc(NCCNC(C)=O)c3c2)c1,-8%,x,x,x,x,x
Cc1cc(OC(=O)c2ccccc2Cl)cc(=O)n1C,11%,-6%,-6%,27µM*,-7%,-1%
COCCOC(=O)c1[nH]c2c(c1C)C(=O)C(C(=O)OC)C(C)C2 (stereo unspecified),-17%,-22%,2%,-11%,-2%,-1%
O=[N+]([O-])c1ccc(Cl)c(S(=O)(=O)NC2=NCCC2)c1,-21%,-3%,x,1%,-9%,-1%
CC(C)C(=O)N1CCC(n2nccc2NC(=O)CCc2ccccc2)CC1,u,0%,6%,3.4µM*,3%,3%
CCOC(=O)CS(=O)(=O)c1nc(-c2ccc(F)cc2)cc(C(F)(F)F)n1,u,-1%,1%,5.3µM*,u,-2%
CC(C)c1cc(-c2nc(-c3ccc(Cl)cc3)no2)n[nH]1,2%,-1%,0%,x,x,x
COc1ccc(C(=O)COC(=O)c2ccc(Cl)nc2)c(OC)c1,-13%,-2%,50µM*,-5%,u,4%
N#Cc1nc(-c2ccc(OCc3ccccc3Cl)cc2)oc1N1CCCCCC1,-4%,3%,6%,x,x,x
COc1ccc(/C=C/C(=O)Nc2ccncc2)cc1OC,-18%,-3%,-6%,-14%,3%,45%
CSc1ccc(CNC(=O)C2CCCN(S(=O)(=O)N(C)c3ccc(F)cc3)C2)cc1 (stereo unspecified),11%,11%,5%,x,x,x
Cc1nc(SCc2ccccc2Cl)c(C#N)c(C)c1C,3%,-9%,2%,x,x,x
CCCCN(CC)C(=O)/C=C/c1cccc([N+](=O)[O-])c1,4%,-2%,6%,27µM*,-3%,0%
Cc1ccc(S(=O)(=O)C(CNC(=O)C(=O)NCCc2ccc(Cl)cc2)c2cccs2)cc1 (stereo unspecified),-4%,-8%,3%,x,x,x
COc1ccc(OC)c(CNC(=O)Nc2cn(CC(C)C)c(=O)c3ccccc23)c1,4%,-8%,5%,x,x,x
O=C(O)C1CCN(c2ncc(-c3ccc4c(c3)OCCCO4)s2)CC1,x,2%,x,x,x,x
